Assay results reported in PubChem BioAssay (NCATS).
Results filed as inconclusive are left out. The source made the active and inactive calls. The call rests on the fitted dose curve; in most records, active means well fitted curve in the direction sought with a large enough effect; inconclusive means small, poorly fitted or top-dose-only effect, or another doubt; inactive means no such curve, though single readings can be large; an effect the other way counts as inactive or inconclusive.

Legend:
[1] = Cell Viability - SH-SY5Y (AID 544); conditions: SH-SY5Y neuroblastoma cell viability; viability change, negative = cytotoxic: at 92.2 µM (top of the series);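 further: cells exposed to compound for 40 hours; nearly all actives have a fitted effect of over 55% in size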
Method in brief: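 Cytotoxicity is scored as a concentration-dependent fall in intracellular ATP in human SH-SY5Y cells treated 40 hr in complete culture medium. Potency is expressed as AC50 from a Hill equation fit.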

[2] = Cell Viability - Renal Proximal Tubule (AID 545);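 further: cells exposed to compound for 40 hours; nearly all actives have a fitted effect of over 40% in size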
Method in brief: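 Rat kidney proximal tubule cells, freshly isolated; 1000 cells/well, 5 hr settle, compound 40 hr 37 °C. CellTiter-Glo 20 min RT, luminescence read. AC50 by standard Hill fit.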

[3] = Cell Viability - Mesenchymal (AID 546);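 further: cells exposed to compound for 40 hours before reading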
Method in brief: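 Normal human renal glomerulus-derived kidney mesenchymal cells, 1000 per well in complete medium, were treated with compounds for 40 hr at 37 °C. Viability was read as intracellular ATP by CellTiter-Glo luminescence; AC50 values came from Hill-equation fits of qHTS concentration-response data.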

[4] = Cellular Toxicity (caspase-3) HepG2 (AID 654);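 further: cells exposed to compound for 16 hours before reading; 0% = DMSO alone and 100% = caspase signal from 100 µM tamoxifen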
Method in brief: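 qHTS, HepG2, 1500 cells/well, complete medium; cpd 16 h 37 °C; Caspase-Glo 3/7, 20 min RT; lum. Norm: DMSO vs 100 uM tamoxifen; AC50 Hill fit.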

[5] = Cellular Toxicity (caspase-3) Jurkat (AID 655); conditions: Jurkat caspase-3 activation, luminescence; caspase-3 activation: at 92.2 µM (top of the series), DMSO = 0%, tamoxifen = 100%;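 further: cells exposed to compound for 16 h at 37 °C before reading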
Method in brief: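 Luminescent caspase-3/7 readout (aminoluciferin substrate cleavage) in human T-cell leukemia Jurkat cells after 16 hr compound exposure. Concentration-response normalized to DMSO and 100 uM tamoxifen; AC50 by standard Hill equation.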

[6] = Cellular Toxicity (caspase-3) HUV-EC-C (AID 656)
Method in brief: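 Luminescent caspase-3/7 activation (aminoluciferin substrate cleavage) in HUV-EC-C cells after 16 hr compound exposure, 37°C. Signal normalized to DMSO basal and 100 uM tamoxifen as 100%; AC50 from concentration-response fitted with the Hill equation.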

[7] = Cellular Toxicity (caspase-3) SHSY5Y (AID 657);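 further: cells exposed to compound for 16 hours at 37 °C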
Method in brief: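 Luminescent caspase-3/7 readout (aminoluciferin release) in SH-SY5Y cells after 16 h compound exposure in complete medium. Activity scaled between DMSO basal and 10 uM staurosporine as 100%; concentration-response fitted to Hill equation for AC50.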

[8] = Cellular Toxicity (caspase-3) BJ (AID 658);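 further: cells exposed to compound for 16 hours; 0% = DMSO basal and 100% = 10 µM staurosporine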
Method in brief: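 Luminescent aminoluciferin-substrate cleavage reports caspase 3/7 activity in normal human BJ fibroblasts after 16 hr compound exposure at 37 °C. Normalized to DMSO (basal) and 10 uM staurosporine (100%); AC50 from Hill fit of concentration-response.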

[9] = Cellular Toxicity (caspase-3) MRC-5 (AID 659);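 further: cells exposed to compound for 16 h at 37 °C; 0% = DMSO basal and 100% = 10 µM staurosporine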
Method in brief: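 Luminescence from caspase-cleaved aminoluciferin substrate (Caspase-Glo 3/7, 1 hr RT) reports caspase 3/7 activity in MRC-5 lung fibroblasts after 16 hr compound exposure. Normalized to DMSO basal and 10 uM staurosporine as 100%; AC50 from Hill fits.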

CC(=O)c1nccs1
inactive: Potency [1] | Potency [2] | Potency [3] | Potency [4] | caspase-3 activation [5] 0.174% | outcome [6] | outcome [7] | outcome [8] | outcome [9]

OC/C(Br)=C(\Br)CO
inactive: Potency [1] | Potency [2] | Potency [3] | Potency [4] | caspase-3 activation [5] 3.75% | outcome [6] | outcome [7] | outcome [9]

Nc1cccc(N)c1
inactive: Potency [1] | Potency [3] | Potency [4] | caspase-3 activation [5] 0.427% | outcome [6] | outcome [7] | outcome [9]

O=Cc1ccc(Cl)cc1
inactive: Potency [1] | Potency [2] | Potency [3] | Potency [4] | caspase-3 activation [5] -1.13% | outcome [6] | outcome [7] | outcome [8] | outcome [9]

O=Cc1ccccc1Cl
inactive: Potency [1] | Potency [2] | Potency [3] | Potency [4] | caspase-3 activation [5] 7.22% | outcome [6] | outcome [7] | outcome [8] | outcome [9]

CCCCC(CC)COC(=O)CCCCC(=O)OCC(CC)CCCC (stereo not given)
inactive: Potency [1] | Potency [2] | Potency [3] | Potency [4] | caspase-3 activation [5] -0.708% | outcome [6] | outcome [7] | outcome [8] | outcome [9]

COC(=O)c1ccccc1
inactive: Potency [1] | Potency [2] | Potency [3] | Potency [4] | caspase-3 activation [5] 2.94% | outcome [6] | outcome [7] | outcome [8] | outcome [9]

O=Cc1ccc(C(=O)O)cc1
inactive: Potency [1] | Potency [2] | Potency [3] | Potency [4] | caspase-3 activation [5] 0.522% | outcome [6] | outcome [7] | outcome [8] | outcome [9]

Cc1ccccc1C#N
inactive: Potency [1] | Potency [3] | Potency [4] | caspase-3 activation [5] 0.133% | outcome [6] | outcome [7] | outcome [8] | outcome [9]

CCCCCCC(=O)O
inactive: Potency [1] | Potency [2] | Potency [3] | Potency [4] | outcome [6] | outcome [8] | outcome [9]

Nc1nc(-c2ccccc2)cs1
inactive: Potency [2] | Potency [3] | Potency [4] | outcome [8] | outcome [9]

COc1ccc(N=[N+]([O-])c2ccc(OC)cc2)cc1
inactive: Potency [1] | Potency [3] | caspase-3 activation [5] -8.89% | outcome [6] | outcome [7] | outcome [8] | outcome [9]

Cc1ccc([N+](=O)[O-])c(N)c1
inactive: Potency [1] | Potency [2] | Potency [3] | Potency [4] | caspase-3 activation [5] 1.25% | outcome [7] | outcome [8] | outcome [9]

C=C(C)C(=O)OCC(C)C
inactive: Potency [1] | Potency [2] | Potency [3] | caspase-3 activation [5] 0.091% | outcome [6] | outcome [7] | outcome [8] | outcome [9]

CCCCCCC=O
inactive: Potency [1] | Potency [2] | Potency [3] | Potency [4] | caspase-3 activation [5] 0.767% | outcome [6] | outcome [7] | outcome [8] | outcome [9]

Cc1ccc(C)o1
inactive: Potency [1] | Potency [3] | Potency [4] | outcome [6] | outcome [7] | outcome [8] | outcome [9]

CCCCCCCCCCCCC1CO1 (stereo not given)
inactive: Potency [1] | Potency [2] | Potency [3] | Potency [4] | caspase-3 activation [5] -0.853% | outcome [6] | outcome [7] | outcome [8] | outcome [9]

CN(C)c1cccc(O)c1
inactive: Potency [1] | Potency [2] | Potency [3] | caspase-3 activation [5] -0.572% | outcome [6] | outcome [7] | outcome [8] | outcome [9]

Nc1c(Cl)cc(Cl)cc1Cl
inactive: Potency [1] | Potency [2] | Potency [3] | Potency [4] | caspase-3 activation [5] 1.83% | outcome [6] | outcome [7] | outcome [8] | outcome [9]

O=Cc1cccc(Br)c1
inactive: Potency [1] | Potency [2] | Potency [3] | Potency [4] | caspase-3 activation [5] 2.44% | outcome [7] | outcome [9]

COCCOC(=O)c1ccccc1C(=O)OCCOC
inactive: Potency [1] | Potency [2] | Potency [3] | Potency [4] | caspase-3 activation [5] 0.0969% | outcome [6] | outcome [9]

CCCCCNCCCCC
inactive: Potency [1] | Potency [2] | Potency [3] | caspase-3 activation [5] -1.44% | outcome [6] | outcome [8] | outcome [9]

CC(=O)Nc1ccccc1C
inactive: Potency [1] | Potency [2] | Potency [3] | Potency [4] | outcome [6] | outcome [7] | outcome [8] | outcome [9]

Cc1c(N)cccc1[N+](=O)[O-]
inactive: Potency [1] | Potency [2] | Potency [3] | Potency [4] | caspase-3 activation [5] 2.77% | outcome [6] | outcome [7] | outcome [8] | outcome [9]

CCCC=O
inactive: Potency [1] | Potency [2] | Potency [3] | Potency [4] | caspase-3 activation [5] -0.873% | outcome [6] | outcome [8] | outcome [9]

O=C(O)/C=C/C(=O)O
inactive: Potency [1] | Potency [2] | Potency [3] | Potency [4] | outcome [6] | outcome [7] | outcome [8] | outcome [9]

Cc1ccc(S(=O)(=O)NC2CCCCC2)cc1
inactive: Potency [1] | Potency [3] | Potency [4] | caspase-3 activation [5] 0.692% | outcome [6] | outcome [8] | outcome [9]

CC(=O)c1ccccc1[N+](=O)[O-]
inactive: Potency [1] | Potency [2] | Potency [3] | Potency [4] | caspase-3 activation [5] 0.506% | outcome [6] | outcome [7] | outcome [8] | outcome [9]

Cc1ccc(C)cc1
inactive: Potency [1] | Potency [3] | caspase-3 activation [5] 2.23% | outcome [6] | outcome [7] | outcome [8] | outcome [9]

CC(C)C=O
inactive: Potency [1] | Potency [2] | Potency [3] | Potency [4] | caspase-3 activation [5] 0.00972% | outcome [6] | outcome [7] | outcome [8] | outcome [9]

Cc1cc(C)cc(N)c1
inactive: Potency [1] | Potency [2] | Potency [3] | Potency [4] | caspase-3 activation [5] 0.537% | outcome [8] | outcome [9]

O=[N+]([O-])c1cccc(Cl)c1
inactive: Potency [1] | Potency [2] | Potency [3] | Potency [4] | caspase-3 activation [5] -3.2% | outcome [6] | outcome [7] | outcome [9]

N#CCc1ccccc1[N+](=O)[O-]
inactive: Potency [2] | Potency [3] | Potency [4] | caspase-3 activation [5] 1.28% | outcome [7] | outcome [8] | outcome [9]

CCOC(=O)OCC
inactive: Potency [1] | Potency [2] | Potency [3] | Potency [4] | caspase-3 activation [5] 0.854% | outcome [6] | outcome [7] | outcome [8] | outcome [9]

O=CNc1ccccc1
inactive: Potency [1] | Potency [2] | Potency [3] | Potency [4] | caspase-3 activation [5] 0.613% | outcome [6] | outcome [7] | outcome [9]

O=C(O)c1ccccc1Cl
inactive: Potency [1] | Potency [3] | Potency [4] | caspase-3 activation [5] -0.163% | outcome [6] | outcome [7] | outcome [9]

Cc1cc([N+](=O)[O-])ccc1N
inactive: Potency [1] | Potency [2] | Potency [3] | Potency [4] | caspase-3 activation [5] -1.03% | outcome [6] | outcome [8] | outcome [9]

O=C(O)c1ccc(Cl)c(Cl)c1
inactive: Potency [1] | Potency [2] | Potency [3] | Potency [4] | caspase-3 activation [5] -1.55% | outcome [6] | outcome [7] | outcome [8] | outcome [9]

C[C@@H]1O[C@@H](O[C@@H]2[C@@H](O)[C@H](OCCc3ccc(O)c(O)c3)O[C@H](CO[C@@H]3O[C@H](CO)[C@@H](O)[C@H](O)[C@H]3O)[C@H]2OC(=O)/C=C/c2ccc(O)c(O)c2)[C@H](O)[C@H](O)[C@H]1O
inactive: Potency [1] | Potency [3] | Potency [4] | outcome [6] | outcome [7] | outcome [8] | outcome [9]
